The panel holds about 79,000 compounds, 15% with a hit somewhere; the sample as a whole holds those more often. Values without a mark were called inactive. The source made the active and inactive calls. No stated cut-off is given here; in the data, active means growth inhibition above about 70%; inactive means the rest.
Assay: NCI Yeast Anticancer Drug Screen. Data for the wt2 strain (AID 169);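 further: 0% = growth of vehicle-treated yeast cultures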
Conditions: S. cerevisiae wt2 strain growth inhibition, stronger effect = higher value
Method: Growth inhibition of yeast strains with defined genetic alterations is measured as a screen for potential anti-cancer activity. Selected strains with alterations in DNA damage repair or cell cycle control were exposed to compounds and growth inhibition was measured relative to vehicle treated controls. The strain used in this assay is wt2

Row | Structure (SMILES) | growth inhibition (at 1.2 µM) | growth inhibition (at 3.7 µM) | growth inhibition (at 11.0 µM) | growth inhibition (at 33.0 µM) | growth inhibition (at 100.0 µM)
1 | C/C(=N\OCC(O)CNCCSCc1ccccc1)c1ccccc1Cl (stereo not given) | -1% | 8% | 11% | 30% | 81% (active)
2 | Cc1cccc(C)c1NC(=O)C(C#N)C1=C(Cl)C(=O)c2ccccc2C1=O (stereo not given) | -22% | 35% | 98% (active) | 98% (active) | 98% (active)
3 | CC(C)(N=Nc1ccc(Cl)cc1)[N+](=O)[O-] | 12% | 15% | 88% (active) | 98% (active) | 98% (active)
4 | c1cc(-c2sc(-c3ccncc3)c(-c3ccncc3)c2-c2ccncc2)ccn1 | 0% | 0% | 0% | 17% | 79% (active)
5 | Cc1cc2nc3ccccc3n2c2ccccc12 | -57% | -45% | -51% | -23% | 45%
6 | C/C(=N/NC(=S)Nc1ccccc1C)c1ccccn1 | -6% | -6% | -5% | -5% | -5%
7 | CCC[CH2][Sn]([CH2]CCC)([CH2]CCC)/[C](=C/[Si](C)(C)c1ccccc1)c1ccc2c(c1)OCO2 | 0% | 35% | 95% (active) | 92% (active) | 93% (active)
8 | NC(=S)N/N=C1\c2ccccc2CCC1CCC1(O)CCc2ccccc2C1=O (stereo not given) | -8% | -7% | 13% | 62% | 83% (active)
